# Results reported in the supplement of paper PMC12645437, “Orthogonal IMiD-Degron Pairs Induce Selective Protein Degradation in Cells” (ACS Chemical Biology, 2025).
# Over roughly 8,300 sequences, “log2 fold change of degron read counts, EGFP-low vs EGFP+ sorted cells (limma voom), compound-induced degradation” has its median near -1.1; the highest 2% begin near 3.2. The full list was thinned out, with the highest values kept by preference.
# T1: CRBN, Q96SW2
# T1 chain: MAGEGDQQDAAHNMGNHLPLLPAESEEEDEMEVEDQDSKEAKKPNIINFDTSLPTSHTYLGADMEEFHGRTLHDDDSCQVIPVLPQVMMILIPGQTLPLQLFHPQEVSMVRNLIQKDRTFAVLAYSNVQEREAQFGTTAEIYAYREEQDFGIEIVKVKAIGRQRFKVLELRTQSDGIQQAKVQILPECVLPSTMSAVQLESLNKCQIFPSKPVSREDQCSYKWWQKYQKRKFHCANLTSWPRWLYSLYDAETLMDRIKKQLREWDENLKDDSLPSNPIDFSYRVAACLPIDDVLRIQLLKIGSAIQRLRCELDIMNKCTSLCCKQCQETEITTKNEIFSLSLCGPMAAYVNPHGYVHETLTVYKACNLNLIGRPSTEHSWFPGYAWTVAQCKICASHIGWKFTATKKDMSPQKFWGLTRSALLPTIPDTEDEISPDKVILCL
# Molecular target: T1, CRBN, Q96SW2
# Assay: log2 fold change of degron read counts, EGFP-low vs EGFP+ sorted cells (limma voom), compound-induced degradation; higher = more compound-induced degradation of the degron-EGFP fusion; degrons are variants of IKZF1/3 zinc finger 2; compound dose not given here
# Settings: Jurkat, 18 h
# [1] = compound: compound 19 (5-tert-butyl-thalidomide)
# [2] = compound: compound 22 (5-morpholino-thalidomide)
# [3] = compound: compound 33 (diphenyl IMiD analogue)
# 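Further: pooled lentiviral library of zinc finger degron-EGFP fusions in mCherry-positive Jurkat cells, FACS-sorted after compound exposure, with degron abundance counted by next-generation sequencing.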
Sequence,log2 fold change of degron read counts [1],log2 fold change of degron read counts [2],log2 fold change of degron read counts [3],log2 fold change of degron read counts (compound: thalidomide)
"FMCNQCGAIFTQKGNLLRHIKL [46F_47M_49N_50Q_52G_53A_54I_55F_67L_, Q9UKT9]",-1.99,-2.22,-1.03,-1.47
"FECPICGHRFTQKGNLLRHIKL [46F_47E_49P_50I_52G_53H_54R_55F_67L_, Q9UKT9]",-2.87,-2.87,-1.63,-0.824
"LHCEICGFCCTQKGNLLRHIKL [46L_47H_49E_50I_52G_53F_54C_55C_67L_, Q9UKT9]",1.84,1.64,1.25,0.874
"FYCEICGRTFTQKGNLLRHIKL [46F_47Y_49E_50I_52G_53R_54T_55F_67L_, Q9UKT9]",0.432,1.09,0.33,-1.02
"FYCNQCGHVFTQKGNLLRHIKL [46F_47Y_49N_50Q_52G_53H_54V_55F_67L_, Q9UKT9]",-2.11,-2.08,-2.48,-1.76
"FHCPVCGAFFTQKGNLLRHIKL [46F_47H_49P_50V_52G_53A_54F_55F_67L_, Q9UKT9]",0.94,0.598,1.1,-0.224
"FRCEICGAYFTQKGNLLRHIKL [46F_47R_49E_50I_52G_53A_54Y_55F_67L_, Q9UKT9]",-0.965,-0.721,0.747,1.98
"FACEICGAYFTQKGNLLRHIKL [46F_47A_49E_50I_52G_53A_54Y_55F_67L_, Q9UKT9]",3.17,1.39,0.71,0.202
"FYCEICGAYFTQKGNLLRHIKL [46F_47Y_49E_50I_52G_53A_54Y_55F_67L_, Q9UKT9]",3.25,2.89,2.12,0.307
"FWCEICGAYFTQKGNLLRHIKL [46F_47W_49E_50I_52G_53A_54Y_55F_67L_, Q9UKT9]",3.24,2.92,1.88,0.14
"FGCEICGAYFTQKGNLLRHIKL [46F_47G_49E_50I_52G_53A_54Y_55F_67L_, Q9UKT9]",1.74,0.231,2.58,0.883
"FICEICGAYFTQKGNLLRHIKL [46F_47I_49E_50I_52G_53A_54Y_55F_67L_, Q9UKT9]",-0.272,1.41,2.34,2.12
"FHCDQCGACFTQKGNLLRHIKL [46F_47H_49D_50Q_52G_53A_54C_55F_67L_, Q9UKT9]",-1.69,-1.96,-2.17,-2.89
"FICPICGAIFTQKGNLLRHIKL [46F_47I_49P_50I_52G_53A_54I_55F_67L_, Q9UKT9]",-1.09,0.608,1.82,1.64
"FICPICGRHFTQKGNLLRHIKL [46F_47I_49P_50I_52G_53R_54H_55F_67L_, Q9UKT9]",-1.55,-0.572,-0.548,0.569
"FYCDVCGATFTQKGNLLRHIKL [46F_47Y_49D_50V_52G_53A_54T_55F_67L_, Q9UKT9]",2.06,2.82,0.691,-1.49
"FTCEVCGALFTQKGNLLRHIKL [46F_47T_49E_50V_52G_53A_54L_55F_67L_, Q9UKT9]",-0.893,-0.862,0.362,0.612
"FSCEVCGARFTQKGNLLRHIKL [46F_47S_49E_50V_52G_53A_54R_55F_67L_, Q9UKT9]",3.53,2.6,0.369,2.08

Sequence,log2 fold change of degron read counts [1],log2 fold change of degron read counts [2],log2 fold change of degron read counts [3],log2 fold change of degron read counts (compound: thalidomide)
"FRCEVCGARFTQKGNLLRHIKL [46F_47R_49E_50V_52G_53A_54R_55F_67L_, Q9UKT9]",-1.49,-2.37,-0.456,0.516
"FHCEVCGARFTQKGNLLRHIKL [46F_47H_49E_50V_52G_53A_54R_55F_67L_, Q9UKT9]",2.39,2.38,0.473,0.568
"FTCEVCGARFTQKGNLLRHIKL [46F_47T_49E_50V_52G_53A_54R_55F_67L_, Q9UKT9]",1.77,3.04,1.75,3.26
"FTCNICGAGFTQKGNLLRHIKL [46F_47T_49N_50I_52G_53A_54G_55F_67L_, Q9UKT9]",0.378,0.88,1.61,1.21
"FSCEICGAEFTQKGNLLRHIKL [46F_47S_49E_50I_52G_53A_54E_55F_67L_, Q9UKT9]",1.69,0.708,0.218,0.0707
"FQCPICGAAFTQKGNLLRHIKL [46F_47Q_49P_50I_52G_53A_54A_55F_67L_, Q9UKT9]",2.65,3.13,2.56,3.53
"FSCPICGAAFTQKGNLLRHIKL [46F_47S_49P_50I_52G_53A_54A_55F_67L_, Q9UKT9]",3.12,2.69,2.7,2.11
"FRCPICGAAFTQKGNLLRHIKL [46F_47R_49P_50I_52G_53A_54A_55F_67L_, Q9UKT9]",2.26,2.26,2.48,2.19
"FYCPICGAAFTQKGNLLRHIKL [46F_47Y_49P_50I_52G_53A_54A_55F_67L_, Q9UKT9]",2.86,3.24,2.38,0.578
"FICPICGAAFTQKGNLLRHIKL [46F_47I_49P_50I_52G_53A_54A_55F_67L_, Q9UKT9]",0.268,3.15,2.21,2.78
"FHCPICGAAFTQKGNLLRHIKL [46F_47H_49P_50I_52G_53A_54A_55F_67L_, Q9UKT9]",3.05,2.78,2.28,1.19
"FFCPICGAAFTQKGNLLRHIKL [46F_47F_49P_50I_52G_53A_54A_55F_67L_, Q9UKT9]",3.15,3,2.18,1.33
"FGCPICGAAFTQKGNLLRHIKL [46F_47G_49P_50I_52G_53A_54A_55F_67L_, Q9UKT9]",3.57,2.61,2.88,1.63
"FWCPICGAAFTQKGNLLRHIKL [46F_47W_49P_50I_52G_53A_54A_55F_67L_, Q9UKT9]",3.12,3.3,2.33,1.2
"FNCPICGAAFTQKGNLLRHIKL [46F_47N_49P_50I_52G_53A_54A_55F_67L_, Q9UKT9]",2.96,1.85,0.954,1.13
"FKCPICGAAFTQKGNLLRHIKL [46F_47K_49P_50I_52G_53A_54A_55F_67L_, Q9UKT9]",2.04,-0.319,-1.26,1.01
"FVCPICGAAFTQKGNLLRHIKL [46F_47V_49P_50I_52G_53A_54A_55F_67L_, Q9UKT9]",1.31,2.85,2.04,3.03
